This experiment addresses Genome polyprotein (dengue virus type 2) (UniProt P29990).
[1] abbreviates: Thailand/16681/1984, Concentration 25.0 uM, Number of replicates 1.0.

SMILES strings stand for the structures. In all, about 2,000 compounds went through this assay and about 110 (5.5%) showed an effect of 50% or more. This excerpt belongs to a sample that is enriched for strong results. Non-standard residues stand in square brackets, D forms with d. Residues, ends and D or L forms follow the SMILES beside them. Phg = N[C@H](C(=O)O)c1ccccc1; 4Amb = NCc1ccc(C(=O)O)cc1; Nle = CCCC[C@H](N)C(=O)O

As a reminder, the inhibition is the drop in the measured response relative to a control, in per cent. For the compound `Cn1c(C(=O)Nc2cc(Cl)cc(C(=O)NC(C)(C)CO)c2)cccc1=O`, the inhibition was -0.99% (Thailand/16681/1984, Concentration 49.5 uM, Number of replicates 2.0, Standard deviation 0.4081268580659683 %); -1.01% (Thailand/16681/1984, Concentration 99.01 uM, Number of replicates 2.0, Standard deviation 2.113430221710736 %); 0.352% (Thailand/16681/1984, Concentration 198.0 uM, Number of replicates 2.0, Standard deviation 2.072570516879941 %).
As for `NCc1cn(C2CCN(c3nc(-c4ccccc4)cs3)CC2)nn1`, the inhibition (Thailand/16681/1984, Concentration 49.5 uM, Number of replicates 2.0, Standard deviation 0.032513427640456005 %) is -4.62%; the inhibition (Thailand/16681/1984, Concentration 99.01 uM, Number of replicates 2.0, Standard deviation 1.6651164489567518 %) was -3.29%; the inhibition (Thailand/16681/1984, Concentration 198.0 uM, Number of replicates 2.0, Standard deviation 1.091599962537426 %) was determined as 0.094%.
Take `CC1(C)C[C@]1(CNC(=O)C1CCN(c2ccc(C=O)cc2)CC1)c1ccccc1`: the inhibition under setting [1] came to 12.2%.
For the compound `O=Cc1ccc(N2CCC(C(=O)N3CCc4c(Br)cccc4C3)CC2)cc1`, the inhibition under setting [1] was found to be 2.83%.
On to `Cc1cc(CO)c2cccc(Cc3ccccc3NC(=O)c3nc(N)n[nH]3)c2n1`, for which the inhibition (Thailand/16681/1984, Concentration 49.95 uM, Number of replicates 2.0, Standard deviation 1.581349166072865 %) was 0.804% and the inhibition (Thailand/16681/1984, Concentration 99.9 uM, Number of replicates 2.0, Standard deviation 1.2268610426733166 %) turned out to be 4.88%.
Regarding `Cc1cc(CO)c2cccc(NC(=O)c3nc(N)n[nH]3)c2n1`, the inhibition stood at 42.6% (Thailand/16681/1984, Concentration 49.95 uM, Number of replicates 2.0, Standard deviation 1.7045480288991801 %) and 67.3% (Thailand/16681/1984, Concentration 99.9 uM, Number of replicates 2.0, Standard deviation 15.015963199334223 %).
`Cc1cc(CO)c2cccc(Cc3cccc(NC(=O)c4nc(N)n[nH]4)c3)c2n1`: the inhibition (Thailand/16681/1984, Concentration 49.95 uM, Number of replicates 2.0, Standard deviation 2.1470069511188496 %) turned out to be 1.75% and the inhibition (Thailand/16681/1984, Concentration 99.9 uM, Number of replicates 2.0, Standard deviation 2.660737289988502 %) came out at 8.09%.
With `O=C(NCCc1cncnc1)c1cn([C@H]2CCCNC2)nn1`, the inhibition is -3.39% (Thailand/16681/1984, Concentration 49.5 uM, Number of replicates 2.0, Standard deviation 3.1505652659838077 %); -4.66% (Thailand/16681/1984, Concentration 99.01 uM, Number of replicates 2.0, Standard deviation 0.03260817375590849 %); -0.277% (Thailand/16681/1984, Concentration 198.0 uM, Number of replicates 2.0, Standard deviation 5.615654862136011 %).
Consider `Clc1ccc2[nH]cc(Cc3ccc(-c4nn[nH]n4)cc3)c2c1`, for which the inhibition (Thailand/16681/1984, Concentration 99.5 uM, Number of replicates 2.0, Standard deviation 0.137702183454793 %) worked out at 89.8% and the inhibition (Thailand/16681/1984, Concentration 295.6 uM, Number of replicates 2.0, Standard deviation 0.013886206472581278 %) stood at 98.9%.
Take `O=C(O)[C@H](c1c[nH]c2ccccc12)N1CCC(c2cnc3ccc[nH]c2-3)CC1`: the inhibition is, setting by setting: (Thailand/16681/1984, Concentration 49.5 uM, Number of replicates 2.0, Standard deviation 2.9336110336729484 %) -1.93%; (Thailand/16681/1984, Concentration 99.01 uM, Number of replicates 2.0, Standard deviation 1.2688833051000123 %) -1.4%; (Thailand/16681/1984, Concentration 198.0 uM, Number of replicates 2.0, Standard deviation 1.8509089452057481 %) 0.519%.
On to `CC(=O)N[C@H](C(=O)Nc1cccc(C(N)=O)c1)c1ccc(OCc2ccccc2)cc1`, for which the inhibition (Thailand/16681/1984, Concentration 49.5 uM, Number of replicates 2.0, Standard deviation 1.41100239398505 %) was -2.21%; the inhibition (Thailand/16681/1984, Concentration 99.01 uM, Number of replicates 2.0, Standard deviation 6.402498423083348 %) is 0.486%; the inhibition (Thailand/16681/1984, Concentration 198.0 uM, Number of replicates 2.0, Standard deviation 5.599350943845451 %) was found to be 0.73%.
`CCCC[C@H](NC(C)=O)C(=O)N[C@H](C(=O)NCc1ccc(C(N)=O)cc1)c1ccccc1` (Ac-[Nle]-[Phg]-[4Amb]-NH2): the inhibition reads like this: (Thailand/16681/1984, Concentration 49.5 uM, Number of replicates 2.0, Standard deviation 0.4432432329236086 %) -1.46%; (Thailand/16681/1984, Concentration 99.01 uM, Number of replicates 2.0, Standard deviation 0.9541533154251546 %) -0.354%; (Thailand/16681/1984, Concentration 198.0 uM, Number of replicates 2.0, Standard deviation 1.9838414541082603 %) 1.79%.
Regarding `CCCC[C@H](NC(C)=O)C(=O)N[C@H](C(=O)NCc1ccc(CN)cc1)c1ccccc1`, the inhibition by setting is: (Thailand/16681/1984, Concentration 49.5 uM, Number of replicates 2.0, Standard deviation 1.3580554366166637 %) 0.537%; (Thailand/16681/1984, Concentration 99.01 uM, Number of replicates 2.0, Standard deviation 18.440494023113153 %) 14.1%; (Thailand/16681/1984, Concentration 198.0 uM, Number of replicates 2.0, Standard deviation 14.8908767477505 %) 56%.
For the compound `CCCCCC(=O)N[C@@H](Cc1ccccc1)C(=O)NCc1cccc(CN)c1`, the inhibition is, setting by setting: (Thailand/16681/1984, Concentration 49.5 uM, Number of replicates 2.0, Standard deviation 0.5911657110409295 %) -0.287%; (Thailand/16681/1984, Concentration 99.01 uM, Number of replicates 2.0, Standard deviation 0.7592516208074989 %) -0.251%; (Thailand/16681/1984, Concentration 198.0 uM, Number of replicates 2.0, Standard deviation 1.593950905190228 %) -0.639%.
As for `CCCC[C@H](NC(C)=O)C(=O)N[C@H](C(=O)Nc1ccc(C(N)=O)cc1)c1ccc(OCc2ccccc2)cc1`, the inhibition runs as follows: (Thailand/16681/1984, Concentration 49.5 uM, Number of replicates 2.0, Standard deviation 2.073896751762033 %) -0.623%; (Thailand/16681/1984, Concentration 99.01 uM, Number of replicates 2.0, Standard deviation 0.38726109133313447 %) 4.02%; (Thailand/16681/1984, Concentration 198.0 uM, Number of replicates 2.0, Standard deviation 0.14852549415239058 %) 23%.
With `CCCC[C@H](NC(C)=O)C(=O)N[C@@H](C(=O)NCc1ccc(C(N)=O)cc1)c1ccc(OCc2ccccc2)cc1`, the inhibition was -2.14% (Thailand/16681/1984, Concentration 49.5 uM, Number of replicates 2.0, Standard deviation 1.1393107429607887 %); -2.15% (Thailand/16681/1984, Concentration 99.01 uM, Number of replicates 2.0, Standard deviation 1.3468928227151291 %); -0.786% (Thailand/16681/1984, Concentration 198.0 uM, Number of replicates 2.0, Standard deviation 1.6817028564994563 %).
For the compound `CCCC[C@H](NC(C)=O)C(=O)N[C@H](C(=O)NCc1ccc(CN)cc1)c1ccc(OCc2ccccc2)cc1`, the inhibition is -3.73% (Thailand/16681/1984, Concentration 49.5 uM, Number of replicates 2.0, Standard deviation 1.556187076043376 %); 9.94% (Thailand/16681/1984, Concentration 99.01 uM, Number of replicates 2.0, Standard deviation 1.4164928639405643 %); 99.6% (Thailand/16681/1984, Concentration 198.0 uM, Number of replicates 2.0, Standard deviation 0.0753329398535839 %).
As for `CCCC[C@H](NC(C)=O)C(=O)N[C@H](C(=O)Nc1cccc(C(N)=O)c1)c1ccc(OCc2ccccc2)cc1`, the inhibition runs as follows: (Thailand/16681/1984, Concentration 49.5 uM, Number of replicates 2.0, Standard deviation 1.3015902921422546 %) -0.513%; (Thailand/16681/1984, Concentration 99.01 uM, Number of replicates 2.0, Standard deviation 0.5153915569037094 %) 3.33%; (Thailand/16681/1984, Concentration 198.0 uM, Number of replicates 2.0, Standard deviation 0.5711740910196359 %) 8.87%.
